Screening data: PubChem BioAssay, several laboratories
Shown are actives, neighbours in structure and some others; about 4.5% of the full set was active somewhere.
Beta apoptosis – inhibitors of cytokine-induced beta cell apoptosis, primary screen, luminescence. INS-1E cytokine-induced death, ATP luminescence, 48 h; percent of positive-control rescue, neutral wells zero. protection from apoptosis, % (concentration not given with the values). 300,000 compounds, 0.8% hits. AID 435005, 2010;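 active = Every replicate reaches about 75%, or at least half do and their mean reaches it too, limit read from the data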;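 note: 0% = cytokine-treated negative control wells and 100% = positive control rescue; higher means more ATP so stronger rescue from cytokine killing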
Gli-Sufu block – Gli-Sufu pathway antagonists, primary screen, luciferase luminescence, Sufu-KO-LIGHT cells, uHTS. Sufu-KO-LIGHT fibroblasts, Gli luciferase reporter luminescence. inhibition, % at 5 µM. 340,000 compounds, 0.74% hits;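 active = inhibition above about 55%, limit read from the data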;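 note: 0% = DMSO-treated cells and 100% = wells with medium but no cells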
Mdm2-MdmX inh – inhibitors of human Mdm2-MdmX association, primary screen, cell-based, luminescence, split luciferase, SaOS-2, uHTS | 330,000 compounds, 3% hits | inhibition, % at 8 µM | Protein Mdm4 (Homo sapiens) + E3 ubiquitin-protein ligase Mdm2 (Homo sapiens), … | SaOS-2 split-luciferase Mdm2/MdmX complementation;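 active = inhibition of at least 50% at 8 µM in the primary screen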
Target sequence (O15151 whole entry, looked up): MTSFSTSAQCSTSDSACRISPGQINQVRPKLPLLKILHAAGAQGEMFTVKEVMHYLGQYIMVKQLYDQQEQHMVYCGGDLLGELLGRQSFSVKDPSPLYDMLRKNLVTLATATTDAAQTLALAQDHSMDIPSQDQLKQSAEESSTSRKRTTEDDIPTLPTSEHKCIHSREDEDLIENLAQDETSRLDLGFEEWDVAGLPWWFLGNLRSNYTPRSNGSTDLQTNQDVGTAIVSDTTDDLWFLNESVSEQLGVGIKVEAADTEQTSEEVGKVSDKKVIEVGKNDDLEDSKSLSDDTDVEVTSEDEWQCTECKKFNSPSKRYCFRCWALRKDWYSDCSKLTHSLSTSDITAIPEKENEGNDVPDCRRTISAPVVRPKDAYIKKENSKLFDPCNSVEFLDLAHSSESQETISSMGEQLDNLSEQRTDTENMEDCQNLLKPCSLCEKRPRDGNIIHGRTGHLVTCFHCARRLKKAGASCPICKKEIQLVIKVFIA
Target sequence (Q00987 whole entry, looked up): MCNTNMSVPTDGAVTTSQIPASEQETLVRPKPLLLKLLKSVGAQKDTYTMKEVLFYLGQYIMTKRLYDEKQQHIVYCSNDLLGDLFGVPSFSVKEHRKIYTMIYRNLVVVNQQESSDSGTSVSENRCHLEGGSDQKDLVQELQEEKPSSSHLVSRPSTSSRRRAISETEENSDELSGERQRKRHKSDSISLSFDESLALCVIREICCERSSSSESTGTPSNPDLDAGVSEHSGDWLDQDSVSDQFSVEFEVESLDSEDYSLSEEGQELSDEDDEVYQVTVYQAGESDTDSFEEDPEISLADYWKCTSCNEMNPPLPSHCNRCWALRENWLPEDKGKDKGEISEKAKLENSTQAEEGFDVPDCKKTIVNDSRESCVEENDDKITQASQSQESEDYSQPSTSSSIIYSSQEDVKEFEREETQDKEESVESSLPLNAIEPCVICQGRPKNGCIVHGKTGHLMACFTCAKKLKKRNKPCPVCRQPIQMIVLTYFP
697 NFkB inh – inhibitors of PMA/ionomycin-induced NF-kB reporter, 697 cells, primary screen, B-cell NF-kB inhibitor project, cell-based, luminescence, uHTS. 330,000 compounds, 0.33% hits. inhibition, % at 4 µM. 697 B-cell NF-kB luciferase reporter, 16 h; in the data active = inhibition above about 35%
CSC inhib – cancer stem cell viability inhibitors, primary screen, luminescence; cancer stem cell-like cells viability; inhibition, % at 7.5 µM; 300,000 compounds, 1.1% hits; AID 2717, 2010; in the data active = inhibition above about 75%; tested in HMLE shEcad cells
Jurkat NFkB inh – inhibitors of induced NF-kB luciferase reporter, primary screen, TCR NF-kB activation inhibitor project, cell-based, luminescence, uHTS. Jurkat, PMA/ionomycin-induced NF-kB luciferase reporter. inhibition, % at 4 µM. 330,000 compounds, 0.53% hits; in the data active = inhibition above about 50%
Mdm2-MdmX conf – Mdm2-MdmX complex disruptors, retested hits, confirmation, luminescence, single concentration; shares compounds with Mdm2-MdmX inh; Mdm2-MdmX binding, luminescent assay; inhibition, % at 8 µM; 10,000 compounds, 55% hits; in the data active = inhibition above about 40%
Full FLuc ctr – full-length luciferase signal inhibition, confirmation, counter-screen for Mdm2/MdmX interaction inhibitor project, cell-based, single concentration, SaOS-2. 6,200 compounds, 77% hits. shares compounds with Mdm2-MdmX inh. inhibition, % at 8 µM. SaOS-2 full-length luciferase counterscreen, luminescence;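 active = mean inhibition at 8 µM reaching about 37%, which flags the compound as non-specific, limit read from the data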;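 note: p53-null SaOS-2 cells with luciferase driven by a doxycycline-inducible promoter; compound on cells about two nights before reading with doxycycline added after day one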
Active calls of the source: *; · = no result given; ! = not confirmed by another sample.

SMILES | Beta apoptosis | Gli-Sufu block | Mdm2-MdmX inh | 697 NFkB inh | CSC inhib | Jurkat NFkB inh | Mdm2-MdmX conf | others
Cc1noc(C)c1S(=O)(=O)NCc1ccc(CN(C)C)cc1 | -4 | -20 | 21 | 13 | -5 | -1 | ·
N/C(=N\N=C/c1ccc(F)cc1)N/N=C\c1ccc(F)cc1 | 8 | 24 | 60* | -6 | 77* | -13 | 4
CCOc1ccc(/C=N/Nc2ccc(Cl)nn2)c(O)c1 | 119* | 15 | 54* | -15 | 15 | 5 | 38 | Full FLuc ctr=58*
O=C(c1cc(-c2ccccc2)nc2ccccc12)N1CCN(c2ccccn2)CC1 | · | 0 | -11 | -42 | 5 | -4 | ·
N#Cc1c(NC(=O)c2ccccc2)sc2c1CCC2 | 15 | -109 | -85 | -250 | 42 | -59 | ·
COc1ccc2ncn(-c3ccccc3)c2c1 | -20 | -19 | 63* | -9 | -8 | -13 | 50* | Full FLuc ctr=42*
CCOc1cc(C)nc(NCc2ccccc2)n1 | 1 | -9 | -15 | -98 | 22 | -7 | ·
COc1ccc(/C=C2\CCc3ccccc3C2=O)cc1OC | 4 | -20 | 7 | -87 | · | 0 | ·
CC(C)(C)CC(C)(C)n1nnnc1N | · | -7 | · | · | · | · | ·
COc1ccc(C(=O)Nc2ccc(Cl)cc2C(=O)NCc2ccco2)cc1OC | 5 | 12 | 16 | -17 | -7 | -19 | ·
CCOc1ccc(NS(=O)(=O)c2ccc(C(=O)NCC(c3ccc(OC)cc3)N3CCOCC3)cc2)cc1 (stereo not given) | 3 | 8 | 13 | -20 | -13 | -14 | ·
CNCCCC12CCC(c3ccccc31)c1ccccc12 | 2 | 8 | 59*! | 7 | -8 | 17 | 33
CN1CCC(N(C)C(=O)/C(C#N)=C\c2ccc(OC(F)F)cc2)CC1 | · | -18 | · | · | · | · | ·
COC(=O)c1ccc(C2c3c(n[nH]c3C)C(=O)N2c2ccc(C)cc2)cc1 (stereo not given) | -2 | 6 | 74* | 12 | -9 | 3 | 47* | Full FLuc ctr=43*
CCOC(=O)c1c(NC(=O)COc2ccccc2)sc2c1CC(C)(C)NC2(C)C | -9 | 14 | 77* | -30 | 7 | 1 | 41* | Full FLuc ctr=54*
CCN1CCN(c2ncnc3scc(-c4ccc(OC)cc4)c23)CC1 | 1 | 15 | -8 | -16 | -10 | 0 | ·
COc1cccc(CN(Cc2ccccc2F)S(=O)(=O)c2ccc(S(=O)(=O)NCc3ccccc3)cc2)c1 | 0 | 1 | 52* | -7 | 12 | 9 | 34
CCCN(CCC)c1nc(-c2ccccn2)nc2ccccc12 | 135* | 46 | 83* | -16 | 34 | 10 | 85* | Full FLuc ctr=25
COCCCNC(=O)c1ccc(Cn2c(=O)c3ccccc3n(Cc3ccccc3C#N)c2=O)cc1 | 0 | -5 | 53* | -2 | · | 2 | 19
Nc1nc(Nc2ccccc2)sc1C(=O)c1ccccc1 | -41 | 1 | 62* | -156 | 50 | -3 | 4
OC(CNCC(c1ccc(Cl)cc1Cl)c1c[nH]c2ccccc12)c1ccccc1 (stereo not given) | 68 | 2 | 97* | 3 | 104* | -9 | 80* | Full FLuc ctr=46*
O=C(Nc1cccc2ccccc12)NC(Cc1ccccc1)C(=O)O (stereo not given) | -3 | -1 | -25 | -4 | -11 | 3 | ·
CCc1ccc(-c2cc(C)no2)cc1S(=O)(=O)N1CCCN(Cc2ccc(F)cc2)C1 | -1 | 31 | 68* | 1 | -10 | 19 | 27
COc1ccc(CCNC(=O)c2cc3c(=O)n4ccccc4nc3n(Cc3ccco3)c2=N)cc1OC | · | 38 | 62* | -12 | -12 | 18 | 41* | Full FLuc ctr=26
CCC1(c2ccc(F)cc2)NC(=O)N(CC(=O)NCC(=O)Nc2cccc(C)c2C)C1=O (stereo not given) | 1 | -3 | 18 | -15 | · | -1 | ·
SMILES | Beta apoptosis | Gli-Sufu block | Mdm2-MdmX inh | 697 NFkB inh | CSC inhib | Jurkat NFkB inh | Mdm2-MdmX conf | others
CC(=O)c1c(C)[nH]c(C(=O)OCC(=O)Nc2cc(S(=O)(=O)N3CCCC3)ccc2Cl)c1C | 7 | 24 | 54* | -22 | -11 | 17 | 35
O=C(C1=NN[C@@H]2C(=O)N(Cc3ccccc3)C(=O)[C@H]12)c1ccc(F)cc1 | · | 26 | 8 | 18 | -8 | 8 | ·
CN1CCN(c2nc3ccccn3c(=O)c2C=C(C#N)C#N)CC1 | -1 | -20 | -9 | 9 | 1 | -14 | ·
Cc1ccc(C)c(C(=O)Nc2ccncc2)c1 | -7 | 19 | -26 | -63 | -26 | 0 | ·
CC(Sc1nc2ncc(Cl)cc2[nH]1)C(=O)NC1(C#N)CCCCC1 (stereo not given) | 6 | 4 | -24 | 1 | · | -4 | ·
CCCCn1c(N)c(N(CC(C)C)C(=O)C(C)SCc2nc3sc(C)c(C)c3c(=O)[nH]2)c(=O)[nH]c1=O (stereo not given) | -4 | 0 | 21 | -5 | -3 | 3 | ·
O=C(O)CCCn1cc(NC(=O)COc2ccccc2)cn1 | -6 | -20 | 2 | 1 | -3 | 0 | ·
COc1cccc(/C=N/Nc2nc(Nc3ccccc3)nc(-n3nc(C)cc3C)n2)c1O | 135* | 19 | 57* | 9 | 46 | -7 | 23
COc1ccc(C(=O)OCC(=O)c2ccc(C3CCCCC3)cc2)cc1 | 1 | -5 | 6 | -15 | 16 | 10 | ·
CC(C)N(C(=O)[C@H]1CC(CC(=O)NCc2cccc(C(F)(F)F)c2)C(=O)N2CCc3c([nH]c4ccccc34)[C@]12C)C(C)C (stereo not given in full) | 6 | 3 | 64* | 6 | · | 8 | -2
